An excerpt weighted towards active compounds, which were near 21% of everything screened.
RORgamma inh – ROR gamma (mouse) transcription inhibition. Potency, µM (doses to about 53.6 µM), without a hit: top-dose activity change, negative = inhibition, usual class: inhibitors. AID 2551. 310,000 compounds, 5.4% hits. Drosophila S2 Gal4-RORgamma UAS-luciferase reporter, 20 h; also: potency is read from the fitted curve at half-maximal effect; nearly all actives have a fitted effect of over 60% in size
Target sequence (P51450 whole entry, looked up, the tested form may be a part): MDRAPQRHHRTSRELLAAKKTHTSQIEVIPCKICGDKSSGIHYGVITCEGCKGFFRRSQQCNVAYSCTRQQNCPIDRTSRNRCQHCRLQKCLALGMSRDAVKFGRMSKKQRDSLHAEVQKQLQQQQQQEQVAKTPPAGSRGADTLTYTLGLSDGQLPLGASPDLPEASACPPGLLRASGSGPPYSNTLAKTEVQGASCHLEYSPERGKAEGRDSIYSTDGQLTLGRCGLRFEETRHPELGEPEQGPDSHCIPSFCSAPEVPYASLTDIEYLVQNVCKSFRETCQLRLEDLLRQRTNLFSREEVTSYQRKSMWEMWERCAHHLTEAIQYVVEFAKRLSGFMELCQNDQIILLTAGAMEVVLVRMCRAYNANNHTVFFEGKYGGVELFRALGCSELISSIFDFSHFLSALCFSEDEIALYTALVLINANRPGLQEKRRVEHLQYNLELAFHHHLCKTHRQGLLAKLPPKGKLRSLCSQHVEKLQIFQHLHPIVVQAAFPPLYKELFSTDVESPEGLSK
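Read-out: Photinus luciferase luminescence; inhibitors lower reporter signal. Insect Schneider cells with Gal4-ROR gamma fusion under metallothionein promoter, UAS reporter; 700 uM final copper sulfate induction, 20 hr, ambient temperature.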
Gal4-VP16 FLuc – Gal4-VP16 reporter inhibition counter-screen; 310,000 compounds, 3.5% hits; AID 2546; Drosophila S2 Gal4-VP16 UAS-luciferase, luminescence, 20 h; Potency, µM (doses to about 53.6 µM), without a hit: at the highest dose activity, negative = inhibition, actives largely listed as inhibitors;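 also: Gal4-VP16 expression switched on by copper sulfate through the metallothionein promoter; potency is read from the fitted curve at half-maximal effect; nearly all actives have a fitted effect of over 50% in size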
IL1B secr inh – inhibitors of inflammasome signaling (IL-1 beta secretion) | THP-1 LPS/ATP IL-1B secretion, AlphaLISA, 16 h; stronger effect = lower value | activity change, % at 57.5 µM | 360,000 compounds, 4.7% hits; in the data active = activity change below about -50%; inconclusive = mostly about -30% to -49%
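Secreted IL-1B measured by AlphaLISA bead assay after 16 h compound exposure of THP-1 cells; compounds (final up to 57.5 uM) added 1 h before LPS (250 ng/mL) and ATP (1.25 mM) stimulation; lower signal means less secretion.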
ELG1 repair inh – blocks ELG1-dependent DNA repair in HEK293T cells | Potency, µM (titrated, usually from 46.1 µM), without a hit: at the top dose activity change, negative = inhibition, hits mostly inhibitors | 330,000 compounds, 2.3% hits | HEK293T ELG1-luciferase reporter, luminescence, 16 h; DNA damage induced by 5-fluorouridine; also: potency is read from the fitted curve at half-maximal effect; nearly all actives have a fitted effect of over 55% in size
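5-Fluorouridine DNA damage + compound/DMSO, 2,000 cells/well, 16 h, 37 °C/5% CO2. ONE-Glo, 30 min RT, luminescence. Readout = decrease in reporter signal.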
TDP1 cell CPT – DT40-hTDP1 cell growth loss with CPT; chicken DT40 Tdp1-/-;hTDP1 cells + 20 nM CPT, ATP luminescence, 48 h; Potency, µM (titrated, usually from 46.2 µM), without a hit: at the highest dose activity change, negative = growth inhibition, usual class: inhibitors; 420,000 compounds, 12% hits; also: potency is read from the fitted curve at half-maximal effect; nearly all actives have a fitted effect of over 55% in size
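Chicken DT40 Tdp1-/- cells complemented with human TDP1, 400 cells/well, exposed to compounds plus 20 nM camptothecin for at least 48 h at 37 C; viability read as ATP content by CellTiter-Glo luminescence.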
DT40 TDP1 no CPT – qHTS for Inhibitors of human tyrosyl-DNA phosphodiesterase 1 (TDP1): qHTS in cells in absence of CPT; 420,000 compounds, 15% hits; Potency, µM (top dose mostly 46.2 µM), inactives show top-dose activity change, negative = growth inhibition, hits mostly inhibitors; AID 686978, 2013; DT40 Tdp1-/- hTDP1 cells, no CPT, ATP luminescence, 48 h; also: potency is read from the fitted curve at half-maximal effect; nearly all actives have a fitted effect of over 55% in size
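No-CPT arm: Tdp1-/-;hTDP1 DT40 cells (400/well) plus compounds, incubated ≥48 hr at 37 °C. Readout CellTiter-Glo luminescence.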
An asterisk follows results filed as active; u = inconclusive; x = no result shown; [ ] = another dose, or the depositor's remark. Unless noted, calls follow the shape of the dose curve; as a rule, active = well fitted curve in the direction sought with a large enough effect; inconclusive = small, poorly fitted or top-dose-only effect, or another doubt; inactive = no such curve, though single readings can be large; an effect the other way counts as inactive or inconclusive. % is scaled to controls: 0 for no effect and ±100 for the full control effect.

SMILES | RORgamma inh | Gal4-VP16 FLuc | IL1B secr inh | ELG1 repair inh | TDP1 cell CPT | DT40 TDP1 no CPT
COc1ccccc1NS(=O)(=O)c1ccc(C)c(C(=O)NCC(c2cccs2)N2CCOCC2)c1 (stereo not drawn) | x | x | 0 | x | u | u
Cn1c(=O)c2c(-c3ccccc3)n(-c3ccccc3F)cc2n(C)c1=O | x | x | -12 | x | 15µM* | 13µM*
COc1cccc(C2C(C(=O)OC(C)C)=C(C)N=c3s/c(=C\c4ccc(C(=O)O)cc4)c(=O)n32)c1 (stereo not drawn) | -20% | -2% | -7 | 9% | -20% | 18µM*
CCC(C)(C)NC(=O)CSc1nc(Cc2ccccc2)nc2ccccc12 | u | 5% | -64* | -24% | u | u
COc1ccc(-c2cc(-c3ccccc3)nc(SCC(=O)Nc3nccs3)c2C#N)cc1 | -39% | -3% | 68 | u | u | 8.2µM*
COC(=O)CNC(c1ccccc1)c1cc(Br)ccc1NC(C)=O (stereo not drawn) | 6% | -4% | -6 | 12% | -17% | -20%
NC(=O)SCC(=O)Nc1ccc(Cl)cc1 | u | -23% | -89* | -9% | 21µM* | u
COc1ccc(C(=O)NCCC2=CCCCC2)cc1OC | u | 19% | -15 | u | 4% | -4%
CCCc1c(C(=O)N/N=C/c2ccccc2C(F)(F)F)nnn1-c1nonc1N | -8% | -29% | 0 | -2% | -19% | -8%
CN(C)CC(=O)c1c[nH]c2ccccc12 | -3% | -5% | 20 | -3% | u | u
COc1ccccc1OCC(O)CN1C(=O)NC(C)(C)C1=O (stereo not drawn) | 1% | 9% | 20 | -5% | u | u
Cc1sc2ncnc(NCCCO)c2c1C | 4% | 0% | 28 | -14% | 5% | u
COc1cc(OC)c(NC(=O)C(=O)CC(=O)c2ccc(C)cc2C)cc1Cl | u | -6%[10 µM] | -6 | u | 4.6µM* | 2.6µM*
CCN(CC)CC(O)Cn1c2ccccc2c2ccccc21 (stereo not drawn) | -23% | -11% | u | 3% | -4% | u
COc1ccc(CCNC(=O)CN2CCN(c3cccc(Cl)c3)CC2)cc1OC | -36% | 4% | -1 | u | 21µM* | 21µM*
O=C(Nc1ccccc1)N1CC[C@@]2(CCCN(C(=O)c3ccco3)C2)C1 | -10% | -3% | x | x | 2% | -13%
O=C(NC1=NCCS1)c1ccccc1OCc1ccccc1Cl | 10µM* | u | 0 | 1% | -13% | u
NS(=O)(=O)c1ccc(NC(=S)Nc2ccc(F)c(F)c2)cc1 | -20% | 5% | 12 | -9% | -6% | -14%
CC12CCC=CC1C(c1ccc(F)c(Br)c1)N(Cc1ccccc1)C2=O (stereo not drawn) | 15% | 28% | x | x | x | x
COc1ccc(CNc2cc(-c3cccnc3)ncn2)c(OC)c1 | 24% | -2% | x | x | u | -28%
O=C(Cc1ccccc1)NC1c2ccccc2-c2ccccc21 | 1% | -20% | 5 | 4% | 5% | -19%
CCCc1nc(SCC(=O)NNC(=O)c2ccc(OC)cc2)c2ccccc2n1 | -19% | -15% | 9 | -9% | -16% | -10%
CCCNC(=O)Cn1nc(-c2ccc(C)cc2)c2cnc3ccc(CC)cc3c21 | x | x | x | x | -25% | -8%
Cc1nc(C)c(CC(=O)N2CCOc3ccc(CN4CCOCC4)cc3C2)s1 | x | x | x | x | -2%[9.04 µM] | u
c1ccc2c(C[C@@H]3CNCCN3CCC34CC5CC(CC(C5)C3)C4)cccc2c1 | x | x | 10 | 14% | 18µM* | u
SMILES | RORgamma inh | Gal4-VP16 FLuc | IL1B secr inh | ELG1 repair inh | TDP1 cell CPT | DT40 TDP1 no CPT
CCCCn1nnnc1C(c1ccccc1)N1CCN(CC)CC1 (stereo not drawn) | x | x | 34 | x | -22% | -11%
CCOC(=O)C1=C(C)N(C[C@@H]2CC[C@@H](Cc3ccc(-c4ccccc4)cc3)O2)C(=O)NC1c1ccc(Cl)cc1 (stereo partly drawn) | x | x | -52* | -19% | u | 21µM*
O=C(COc1ccccc1)NCc1ccc2c(c1)CCN2C(=O)c1ccccc1 | x | x | x | x | 12µM* | 6.5µM*
CO[C@H]1COC(=O)[C@H](C)COC(=O)[C@@H](OCc2ccccc2)/C=C\[C@@H]1C | -7%[10 µM] | -1%[10 µM] | x | x | x | x
COc1ccc(-c2cc(=O)oc3cc(OCC(=O)NCCCn4ccnc4)ccc23)cc1 | 43% | -20% | -5 | -11% | 21µM* | u
COc1ccc(CNS(=O)(=O)c2ccc(-c3cc(C(F)(F)F)on3)s2)cc1OC | x | x | x | x | 9.2µM* | 5.2µM*
C=CCOC(=O)C1=C(C)OC(N)=C(C#N)C1c1ccc2c(c1)OCO2 (stereo not drawn) | u | u | 18 | 26% | 26µM* | 16µM*
COc1cccc(CN2CCN(S(=O)(=O)c3ccc(Cl)s3)CC2)c1 | 31% | -14% | -51* | 7% | 3% | -4%
O=c1c2ccccc2nc(/C=C/c2c[nH]c3ccccc23)n1-c1ccc([N+](=O)[O-])cc1 | 8% | -11% | 11 | u | 10µM* | u
Cc1ccnc2c(N)cccc12 | x | x | x | x | u | 13µM*
O=[N+]([O-])c1ccc(N2CCN(C(=S)c3cccc([N+](=O)[O-])c3)CC2)cc1 | 4% | -7% | -16 | 3% | 15µM* | 21µM*
Cc1c(Br)c([N+](=O)[O-])nn1CC(=O)Nc1ccc(C(N)=O)cc1 | -24% | -4% | 0 | -2% | 13% | 4%
Cc1[nH]n(C2=NCCS2)c(=O)c1N=Nc1ccccc1 | -6% | 8% | 83 | u | u | u
CN1CCc2c(sc3nc(SCC(=O)N4CCOCC4)nc(N)c23)C1 | -1% | 2% | -21 | u | 23µM* | 18µM*
Cn1c(=NC(=O)c2ccc(S(=O)(=O)N3CCCc4ccccc43)cc2)sc2cc(S(C)(=O)=O)ccc21 | 6% | -21% | -17 | -2% | -3% | -12%
Cc1ccc(-c2cc3c(n2-c2ccc(C)cc2)CC(C)(C)CC3=O)cc1 | x | x | x | x | 0% | -4%
Cc1ccc(C(C)C)c(OCC(=O)Nc2cccc(NC(=O)c3ccco3)c2)c1 | x | x | x | x | u | 21µM*
CCn1cc(C(=O)NC2CCC(C)CC2)c(=O)c2cc(S(=O)(=O)N3CCCCC3)ccc21 (stereo not drawn) | u | 6% | x | u | x | x
O=C(CSc1cccc[n+]1[O-])c1cccs1 | 16% | 5% | -9 | 9% | u | 4.1µM*

Source: PubChem BioAssay (National Center for Advancing Translational Sciences (NCATS))
